Inconclusive results are not listed. Active and inactive are the calls of the source. The calls were made as follows: active = hit-call score of the fitted dose curve at least 0.9, where 1 is the maximum; inconclusive = response in the unintended direction; inactive = score below 0.9.
These compounds were tested on alkyl and aryl transferase (GSTA2), GSTA2 (gene 2939) (assay: CLD_GSTA2_6hr: CellzDirect (CLD) Gene Expression Assay for alkyl and aryl transferase (GSTA2) at 6 hours (AID 2283666)).
Procedure: CLD_6hr is a cell-based, multiplexed-readout assay that uses hepatocyte, a human liver primary cell, with measurements taken at 6 hours after chemical dosing in a 96-well plate.CLD_GSTA2_6hr is one of 16 assay component(s) measured or calculated from the CLD_6hr assay. It is designed to make measurements of mRNA induction, a form of inducible reporter, as detected with chemiluminescence signals by Quantitative Nuclease Protection Assay (qNPA) technology.Data from the assay component CLD_GSTA2_6hr was analyzed at the endpoint, CLD_GSTA2_6hr, in the positive analysis fitting direction relative to DMSO as the negative control and baseline of activity. Using a type of inducible reporter, gain-of-signal activity can be used to understand changes in the reporter gene as they relate to the gene GSTA2. Furthermore, this assay endpoint can be referred to as a primary readout. To generalize the intended target to other relatable targets, this assay endpoint is annotated to the transferase intended target family, where subfamily is alkyl and aryl transferase.
Human hepatocyte cultures were treated daily for two consecutive days with fresh dosing solutions containing appropriate concentrations of the 320 ToxCast chemicals (chemical identities were blinded to CellzDirect and other ToxCast collaborators), vehicle control (0.2% DMSO), and positive control inducers as summarized in Table 1. Due to the large number of treatment groups and chemicals examined, the ToxCast chemicals were divided into two groups (spanning two independent cultures of hepatocytes from separate donor preparations (Hu778: ToxCast plates 1 and 2; Hu776: ToxCast plates 3 and 4). Each preparation of human hepatocyte cultures was treated with respective vehicle control, medium only control, set of six positive controls/reference chemicals for the five hepatic receptor pathways, and a subset of eight of the ToxCast chemicals (indoxacarb, pyrithiobac-sodium, norflurazon, cyhalofop-butyl, methomyl, thiram, acetochlor, and propiconazole). These replicate data, coupled with internal replicates designed within the blinded ToxCast chemical library, provided additional data to evaluate interindividual differences between hepatocyte preparations and their potential impact on chemical profiles.Cell morphology and integrity were evaluated using phase-contrast microscopy as an indicator of hepatocyte cell health (Tyson & Green, 1987). Cultures for each treatment group (i.e., media, vehicle [0.2% DMSO], positive control inducers [multiple concentrations], and the ToxCast chemicals [multiple concentrations]) were observed and cell morphology was assessed relative to vehicle control cultures at each harvest time point (0, 6, 24, or 48 h). […] Images were evaluated at the conclusion of the study to assess changes in cell integrity and account for the effects of chemical exposure on uncharacteristic changes in concentration-dependent gene expression profiles. The results from these determinations of apparent cytotoxicity were annotated (yes/no) alongside the corresponding qNPA data for reference.At the conclusion of each treatment period, hepatocyte cultures (96-well) were washed with 1 volume of HBSS, lysed by addition of 25 ul ArrayPlate lysis buffer (HTG, Tucson, AZ), and 70 ul/well of Denaturation Oil, denatured by incubation at 95C for 10 min, and frozen at approximately -70C until analysis by nuclease protection assay (qNPA) (Roberts et al., 2007). For qNPA analysis, cell lysates were thawed at 50C for approximately 30 min, qNPA probes were added, and samples were incubated at 95C for 10 min to begin the detection process by denaturing the target RNA, dissociating the duplexes and secondary structure hybridization. At the conclusion of the hybridization period, S1 nuclease reagent was added to each sample to digest all nonprotected nucleotides at 50C for 60-90 min. […]
In the case of `CCOC(=O)C(C)Oc1ccc(Oc2nc3ccc(Cl)cc3o2)cc1` (stereo not drawn), the outcome is reported as “inactive”. `Cc1nn(C)c(Oc2ccccc2)c1C=NOCc1ccc(C(=O)OC(C)(C)C)cc1` was tested, and the outcome was “inactive”. With `CC(C)(c1ccc(O)cc1)c1ccc(O)cc1` the outcome was “inactive”. `CC1(C)C(C=C(Cl)Cl)C1C(=O)OCc1cccc(Oc2ccccc2)c1` (stereo not drawn) was tested, and the outcome was “inactive”. With `COCCO` the outcome was “inactive”. For `S=C([S-])NCCNC(=S)[S-].[Mn+2]`, the outcome was “inactive”. With `O=C(Nc1ccc([N+](=O)[O-])cc1Cl)c1cc(Cl)ccc1O` the outcome was “inactive”. In the case of `COc1nc(C)nc(NC(=O)NS(=O)(=O)c2ccccc2OCCCl)n1`, the outcome is reported as “inactive”. With `CCCCOC(=O)C(C)Oc1ccc(Oc2ccc(C(F)(F)F)cn2)cc1` (stereo not drawn) the outcome was “inactive”. In the case of `N#CSCSc1nc2ccccc2s1`, the outcome is reported as “inactive”. With `O=C(O)C1(C(=O)Nc2ccc(Cl)cc2Cl)CC1` the outcome was “inactive”. `C=CCOC(Cn1ccnc1)c1ccc(Cl)cc1Cl` (stereo not drawn) was tested, and the outcome was “inactive”. For `COC(=O)c1ccc(I)cc1S(=O)(=O)NC(=O)Nc1nc(C)nc(OC)n1`, the outcome was “inactive”. In the case of `Oc1ccc(C(c2ccc(O)cc2)C(Cl)(Cl)Cl)cc1`, the outcome is reported as “inactive”. `CCCCCOC(=O)COc1cc(N2C(=O)C3=C(CCCC3)C2=O)c(F)cc1Cl` was tested, and the outcome was “inactive”. With `CCOC(=O)C(C)Oc1ccc(Oc2cnc3cc(Cl)ccc3n2)cc1` (stereo not drawn) the outcome was “inactive”. In the case of `CSC(=O)c1cccc2nnsc12`, the outcome is reported as “inactive”. In the case of `c1ccc(Nc2ccccc2)cc1`, the outcome is reported as “inactive”. With `COC(=O)c1c(Cl)nn(C)c1S(=O)(=O)NC(=O)Nc1nc(OC)cc(OC)n1` the outcome was “inactive”. In the case of `COc1c(Cl)ccc(Cl)c1C(=O)O`, the outcome is reported as “inactive”. With `COC(=O)c1ccccc1S(=O)(=O)NC(=O)Nc1nc(OC(F)F)cc(OC(F)F)n1` the outcome was “inactive”. With `CCN(Cc1c(F)cccc1Cl)c1c([N+](=O)[O-])cc(C(F)(F)F)cc1[N+](=O)[O-]` the outcome was “inactive”. In the case of `CCC(C)OC(=O)N1CCCCC1CCO` (stereo not drawn), the outcome is reported as “inactive”. With `CCSC(=O)N(CC(C)C)CC(C)C` the outcome was “inactive”. With `CCCN(CCC)c1c([N+](=O)[O-])cc(C(F)(F)F)c(N)c1[N+](=O)[O-]` the outcome was “inactive”. In the case of `CCCOC(=O)NCCCN(C)C`, the outcome is reported as “inactive”. For `c1ccc2[nH]c(-c3cscn3)nc2c1`, the outcome was “inactive”. For `CCN(CC)C(=O)c1cccc(C)c1`, the outcome was “inactive”. In the case of `CN(C)C(=O)Nc1ccc(Cl)c(Cl)c1`, the outcome is reported as “inactive”. With `CCCN(CCC)C(=O)SCC` the outcome was “inactive”. With `CCC(O)=C1C(=O)CC(C(=O)O)CC1=O` (stereo not drawn) the outcome was “inactive”. `CCNc1nc(N)nc(Cl)n1` was tested, and the outcome was “inactive”. `CC(C)(C)[C@@H](O)[C@@H](Cc1ccc(Cl)cc1)n1cncn1` was tested, and the outcome was “inactive”.

From PubChem BioAssay (EPA / NIEHS)
